A3A deaminase: APOBEC3A ssDNA deaminase inhibitors, primary screen, selectivity assay for APOBEC3G inhibitor project, biochemical, FAM/TAMRA oligo cleavage fluorescence; AID 493011, 2011; recombinant A3A, FAM/TAMRA ssDNA deamination fluorescence; inhibition, % at 20 µM; 0.41% of 330,000 active;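 active = at least 40% inhibition at 20 µM here, with at most 30% in a related deaminase screen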;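 note: plate controls were A3A with DMSO for no effect and wells lacking A3A enzyme for full effect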
Target sequence (P31941 whole entry, looked up): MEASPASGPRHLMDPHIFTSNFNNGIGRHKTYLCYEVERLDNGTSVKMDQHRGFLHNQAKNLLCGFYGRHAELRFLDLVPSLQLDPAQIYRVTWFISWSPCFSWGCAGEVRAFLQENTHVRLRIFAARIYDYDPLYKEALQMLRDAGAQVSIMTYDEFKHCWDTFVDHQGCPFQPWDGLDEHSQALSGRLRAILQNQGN
HGIII-sPLA2 inh: human group III sPLA2 inhibitors, primary screen, biochemical, QFRET, BODIPY PC-A2 liposome substrate; AID 743126, 2013; Group 3 secretory phospholipase A2 (Homo sapiens), Q9NZ20; 0.56% of 370,000 active; inhibition, % at 12.2 µM; QFRET BODIPY PC-A2 liposome hydrolysis, fluorescence;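 active = inhibition above mean plus 3 SD of compounds lying within the high and low control bounds, cut at about 19% in these data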;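 note: 0% = median of test compound wells and 100% = no enzyme DMSO wells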
NALP1 inh: NALP1 inflammasome inhibitors in reconstituted yeast, colorimetric, S. cerevisiae, triplicate retest | AID 2071, 2009 | inhibition, % at 10 µM | 0.61% of 280,000 active | S. cerevisiae NALP1/ASC/caspase-1 growth, X-gal OD620, 72 h; in the data active = inhibition mostly above about 24%, no sharp cut-off; inactive = mostly below about 32%
APOBEC3G inh: APOBEC3G DNA deaminase inhibitors, primary screen, biochemical, fluorescence, single-stranded DNA substrate, uHTS; inhibition, % at 20 µM; recombinant A3G, ssDNA deamination FAM/TAMRA fluorescence; 0.28% of 330,000 active; AID 493012, 2011;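 active = inhibition of at least 40% at 20 µM, with no more than 30% in the related APOBEC3A deaminase screen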;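 note: plate controls were DMSO wells with A3G for no effect and wells lacking A3G enzyme for full effect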
Target sequence (Q9HC16 whole entry, looked up): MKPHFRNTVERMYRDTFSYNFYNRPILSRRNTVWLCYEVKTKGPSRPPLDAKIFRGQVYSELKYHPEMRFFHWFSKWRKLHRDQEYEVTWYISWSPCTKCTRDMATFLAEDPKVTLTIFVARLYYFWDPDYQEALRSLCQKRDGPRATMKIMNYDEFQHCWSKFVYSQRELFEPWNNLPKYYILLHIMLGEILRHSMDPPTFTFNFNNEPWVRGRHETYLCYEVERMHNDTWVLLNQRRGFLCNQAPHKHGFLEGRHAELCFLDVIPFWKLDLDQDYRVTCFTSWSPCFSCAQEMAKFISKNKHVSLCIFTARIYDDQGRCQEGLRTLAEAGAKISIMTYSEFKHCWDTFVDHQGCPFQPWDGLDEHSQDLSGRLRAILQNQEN
CTSL1 counter: Fasciola hepatica cathepsin L1 inhibitors, primary screen, counter-screen for PFM18AAP inhibitor project, biochemical, QFRET, fluorogenic peptide substrate | recombinant F. hepatica cathepsin L1, Z-Leu-Arg-MCA fluorescence | inhibition, % at 5.96 µM | 0.49% of 300,000 active | AID 1906, 2009;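 active = inhibition above the mean of all tested compounds plus 3 SD, set per screening campaign, cut at about 17% in these data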;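 note: 0% = plate median of test compound wells and 100% = 1 µM Z-Phe-Ala-diazomethylketone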
Numbers without * were called inactive; . = not tested or not shown. Sampled rows, rich in hits. Any-hit rate of the full collection: about 2%.

SMILES	A3A deaminase	HGIII-sPLA2 inh	NALP1 inh	APOBEC3G inh	CTSL1 counter
CSCCC(c1nc2ccccc2[nH]1)n1c(/C=C/c2ccc(Cl)cc2)nc2ccccc21 (stereo not given)	.	-19	.	.	.
CCOC(=O)N1CCN(C(=O)CN(C2CCCCC2)S(=O)(=O)c2ccc(F)cc2)CC1	-1	-8	38*	-5	-3
Cc1ccc(OCc2nnc(SCC(=O)CC(=O)Nc3ccccc3)o2)cc1	-2	-3	5	-6	25*
CS(=O)(=O)c1nc2ccccc2n1Cc1ccccc1	-3	7	-1	-4	5
O=c1c([N+](=O)[O-])c(Cl)c2ccccc2n1Cc1ccccc1	.	12	.	.	.
CCCCCCCCCC[n+]1cccc2c3ccccc3ccc21	.	6	26*	.	.
O=c1[nH][nH]c(-c2ccccc2O)c1C(C[N+](=O)[O-])c1ccc(Br)cc1 (stereo not given)	0	-35	102*	-1	2
C=CCN(C(=O)[C@@H](C)[C@@H](O)c1ccc2ccccc2c1)c1ccccc1	.	-7	.	.	.
O=C(Nc1nc2ncccn2c1-c1ccc(C(F)(F)F)cc1)c1ccccc1	.	11	.	.	.
CCOC(=O)n1c(SCC(N)=O)nc2ccccc21	1	8	26*	0	0
CCOC(=O)COc1ccc2nsnc2c1Cl	-2	-1	2	-8	4
c1ccc(-c2nnc(-c3ccccc3)nn2)cc1	-2	7	.	-2	-5
Cc1cccc(-c2cccc3c4c([nH]c23)[C@@H]2C[C@H](N(C)C(=O)Nc3ccccc3C)[C@H]([C@H](C)O)C(=O)N2CC4)c1	.	-26	.	.	.
CN(C)c1ccc(C(=O)c2ccccc2)cc1	0	-1	21	-5	0
Cc1snc(SCC(=O)c2ccc([N+](=O)[O-])cc2)c1C#N	-3	7	0	50*	.
C[C@H]1C2CC(OC(=O)Nc3cccc(F)c3)C(C2)[C@H]2CCCCN21 (stereo not given in full)	.	7	.	.	.
Clc1cccc(CNc2nc(-c3ccccn3)nnc2-c2ccccc2)c1	.	4	.	.	.
CCOC(=O)CC(=O)CSc1nnc2sc3ccccc3n12	-6	-1	-2	-8	41*
COc1ccc2ccccc2c1C=NNC(=O)c1cc(-c2ccc(C)cc2)n[nH]1	.	-17	.	.	.
CCOC(=O)[C@]12CCCC=C1N(CCCOC)C(=O)[C@@H]2CC(=O)N1CCN(C(=O)c2ccco2)CC1	.	8	.	.	.
CCOC(=O)c1cc(C#N)c(SCc2cccc3ccccc23)nc1C	0	0	-5	-6	-2
Cn1c(/C(C#N)=C/c2cccc(O)c2)nc2ccccc21	-4	-10	41*	-6	0
Cc1cc(=O)n(C)c(=O)n1CCCCOc1ccc([N+](=O)[O-])cc1	-3	-6	50*	-8	-1
CCOC(=O)c1c(NC(C)=O)sc2c1CCN(Cc1ccccc1)C2	-7	-3	14	-13	1
Cc1ccccc1NC(=S)NCC(c1cccnc1)N1CCOCC1 (stereo not given)	-1	0	-1	-7	8
SMILES	A3A deaminase	HGIII-sPLA2 inh	NALP1 inh	APOBEC3G inh	CTSL1 counter
O=C(Oc1oc(-c2ccco2)nc1C=Nc1ccccc1)c1ccco1	-7	.	9	-7	20*
Cc1oc(-c2cccc(Cl)c2)nc1CS(=O)(=O)CC(=O)NCCN1CCCC1	-5	-10	-25	-9	90*
Cc1c(CN2CCC(CO)(CCOc3ccccc3)CC2)c(=O)n(-c2ccccc2)n1C	0	2	26*	-5	2
Cc1cc2c(cc(C(=O)OC(C(=O)NCc3ccco3)C(C)C)n2C)o1 (stereo not given)	-3	-28	-2	3	24*
CC(=O)NC(Cc1ccc(F)c(F)c1)C(=O)NC1CCN(C(=O)c2ccc(Cl)cc2)CC1 (stereo not given)	1	2	32*	7	6
C#CCOCCOCCOCCNc1nc(N2CCN(C(=O)C([C@@H](C)CC)n3cc(C(N)COC(=O)C(F)(F)F)nn3)CC2)nc(N2CCN(C(=O)[C@H](CCCCN)n3cc(C(N)[C@H](C)CC)nn3)CC2)n1 (stereo not given in full)	-5	.	.	-10	31*
S=C(N/N=C/c1ccc(Cl)cc1)N1CCOCC1	-2	12	34	-6	19*
COc1ccc(Nc2nc3ccccc3n3nnnc23)cc1	1	6	-6	-6	3
Cc1cc(C)c(Cc2c(C)nc3c(C(=O)NCc4ccco4)cnn3c2C)c(C)c1	1	-2	42*	-3	1
S=c1sc2c(N3CCOCC3)ncnc2n1-c1ccccc1	-2	-1	39*	-2	6
CC1=CC2(C(Cc3ccccc3)N(CC3CC3)C(=NC(=O)c3ccccc3)N2C(=O)OCc2ccccc2)n2c(=O)n(-c3ccccc3)c(=O)n2C1 (stereo not given)	.	11	.	.	.
CCOC(=O)c1sc(S(C)(=O)=O)c2c1CCc1conc1-2	-5	-3	-2	-6	42*
N/C(=N\OS(=O)(=O)c1ccc(Cl)cc1)c1ccncc1	-1	5	-1	0	24*
CCn1c(SCC(=O)c2ccc(-c3ccccc3)cc2)nnc1-c1ccc(C(C)(C)C)cc1	.	9	.	.	.
CC(C)(C)c1ccc(OCCCC(=O)NNC(=O)c2ccccc2O)cc1	-1	18	.	-8	3
S=c1[nH]nc(-c2n[nH]c3c2CCC3)n1N=Cc1c2ccccc2cc2ccccc12	.	5	.	.	.
Cc1cc2ncn(/N=C/c3ccc([N+](=O)[O-])s3)c2cc1C	.	-2	59*	.	2
Cc1nc(NC2=NCN(CCc3ccccc3)CN2)nc2ccccc12	.	.	37*	.	.
Oc1ccccc1C=NC(c1ccccc1)C(O)c1ccccc1 (stereo not given)	-3	5	14	-5	-1
O=C(c1ccccc1)N1CC[C@H]2[C@H](CCCN2Cc2cc(F)cc(F)c2)C1	.	-5	.	.	.
O=C(c1ccco1)N1CCN(C(c2ccccc2Cl)c2nnnn2CC2CCCO2)CC1 (stereo not given)	4	1	-6	3	19*
Cc1nc(N)nc(C)c1Cc1ccccc1	4	4	-14	4	-4
CC1=NN(S(=O)(=O)c2ccc(Cl)cc2Cl)C(=O)c2ccccc2O1	-2	-2	.	-4	56*
CC(C)C[C@H](NC(=O)C1CC(=O)N(c2ccc3c(c2)OCO3)C1)C(=O)NCc1ccco1 (stereo not given in full)	25	-3	10	16	27*
CC(=O)c1ccc(OCC(O)CN2CCN(Cc3ccccc3)CC2)cc1 (stereo not given)	0	.	41*	-1	-2
CC(C)CN1C(=O)[C@]2(CC(=O)N(C)C2c2ccccc2)c2cc(-n3cc(-c4ccccc4)nn3)ccc21 (stereo not given in full)	.	3	.	.	.

Assay outcomes: PubChem, several laboratories
